Results from PubChem BioAssay (NCI).
This is part of a sample that, as a whole, favours compounds with a hit. Of some 83,000 tested, about 20% had one in any assay.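 The test compound was applied at a single concentration to cells in 96-well plates for 48 hours, and percent growth was recorded.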 Calls of active or inactive are those of the source. The calls were made as follows: active = growth percent below 10; inactive = the rest.

test system: OVCAR-8 ovarian; test: NCI-60 one-dose screen, 48 h (100 = growth as untreated, 0 = no growth, -100 = all killed); details: 10 µM unless noted

| Structure (SMILES) | growth |
| --- | --- |
| COc1ccc2[nH]cc(-c3csc4nc(-c5ccccc5)cn34)c2c1 | 24.1% (inactive) |
| Cc1ccc2c(c1)Oc1nc(N)c(C#N)c(N)c1C2Sc1ccc(F)cc1 (centres undefined) | -99.4% (active) |
| COc1ccc(Cn2cc3c(c2-c2cc(OC)c(OC)c(OC)c2)CCc2c(CN4CCCC4)noc2-3)cc1 | 42.5% (inactive) |
| CCNC(=O)N1CCc2cc(OC)c(OCCc3ccc(OC)cc3)cc2C1c1ccc([N+](=O)[O-])cc1C (centres undefined) | 29.1% (inactive) |
| COc1ccc([C@@H]2[C@@H](O)C(=O)N2c2cc(OC)c(OC)c(OC)c2)cc1F | -5.69% (active) |
| COc1cc2oc(-c3cccc(C(=O)N[C@@H](CC(C)C)C(=O)OC(C)(C)C)c3)cc(=O)c2c(OC)c1OC | 49.3% (inactive) |
| Cc1ccc(S(=O)(=O)N(CC[C@@H]2C[C@H]2c2cc3ccccc3o2)S(=O)(=O)c2ccc(C)cc2)cc1 | 96.8% (inactive) |
| Brc1ccccc1/C=N/Nc1nc(N/N=C/c2ccccc2Br)nc(N2CCOCC2)n1 | 96.6% (inactive) |
| CN(C)CCN(C)c1ccc2ncc(C#Cc3cncc(C(=O)Nc4ccc(CN5CCN(C)CC5)c(C(F)(F)F)c4)c3)n2n1 | 63.6% (inactive) |
| NC(N)=Nc1ccc(Oc2cccc(Nc3ccc(Br)c(C(F)(F)F)c3)c2)cn1 | -60.6% (active) |
| Cc1cc(-c2ccc(Cl)cc2)n(Cc2nnc(SCC(=O)Nc3ccc(S(N)(=O)=O)cc3)n2-c2ccc([N+](=O)[O-])cc2)n1 | 88.7% (inactive) |
| COc1ccc(C(=O)CSc2nc3c(c(Nc4ccc(S(N)(=O)=O)cc4)n2)CCCC3)cc1 | 92.3% (inactive) |
| CCn1c(SCC(=O)Nc2cccc(C(=O)/C=C/c3cc(OC)c(OC)c(OC)c3)c2)nc2ccccc2c1=O | 34.3% (inactive) |
| Nc1ncc(-c2ccc(NS(=O)(=O)c3ccc(Cl)c(Cl)c3)cc2)[nH]1 | 92.9% (inactive) |
| Cc1nn(-c2ccccc2)c2ncnc(N/N=C/c3ccccc3O)c12 | 12.2% (inactive) |
| CCc1ccc(SC2c3ccc(N(CC)CC)cc3Oc3nc(N)c(C#N)c(N)c32)cc1 (centres undefined) | 5.08% (active) |
| CS(=O)(=O)Nc1cc(-c2ccc3ncc(C#N)c(NCc4ccccc4O)c3c2)cnc1Cl | 8.27% (active) |
| NS(=O)(=O)c1ccc(Nc2cc(-c3ccccc3)nc(SCC(=O)c3ccccc3)n2)cc1 | 99.3% (inactive) |
| COCCNc1ccc2ncc(C#Cc3cncc(C(=O)Nc4ccc(CN5CCN(C)CC5)c(C(F)(F)F)c4)c3)n2n1 | -5.34% (active) |
| O=c1c2ccccc2nc(COc2ccccc2)n1NS(=O)(=O)c1ccc(Cl)cc1 | 92% (inactive) |
| NC(N)=Nc1ccc(Oc2cccc(Nc3ccc(Cl)c(C(F)(F)F)c3)c2)cn1 | -66% (active) |
| COc1cc(/C=N/NC(=O)c2cn(C3CC3)c3c(OC)c(N4CC5CCCNC5C4)c(F)cc3c2=O)ccc1O (centres undefined) | 74.2% (inactive) |
| N#Cc1cn(Cc2ccc(Cl)cc2Cl)c(C(=O)c2ccc(Br)cc2)c1N | 84.5% (inactive) |
| CCNC(=O)N1CCc2cc(OC)c(OCCc3ccc(OC)nc3)cc2C1c1ccc(OC)cc1C (centres undefined) | 42.4% (inactive) |
| Cc1ccc(S(=O)(=O)NCCNc2nc(Nc3ccc(N4CCN(C)CC4)cc3)nc3ccsc23)cc1 | 104% (inactive) |
| COc1cc2nc(Cl)nc(Nc3cccc(C4=Nc5c(N)nc(N)nc5NC(c5ccc(Cl)cc5)C4)c3)c2cc1OC (centres undefined) | 29.1% (inactive) |

test system: OVCAR-5 ovarian; test: as above; details: 10 µM unless noted

| Structure (SMILES) | growth |
| --- | --- |
| COc1ccc2[nH]cc(-c3csc4nc(-c5ccccc5)cn34)c2c1 | 46.2% (inactive) |
| COc1cc(Cn2cc3c(c2)-c2onc(CN4CCCC4)c2CC3)cc(OC)c1OC | 99% (inactive) |
| COC(=O)/C=C/c1c(C2(C)NC(=O)c3ccccc3N2)c(=O)oc2ccc(Cl)cc12 (centres undefined) | 101% (inactive) |
| Cc1ccc2c(c1)Oc1nc(N)c(C#N)c(N)c1C2Sc1ccc(F)cc1 (centres undefined) | -93.5% (active) |
| COc1ccc(Cn2cc3c(c2-c2cc(OC)c(OC)c(OC)c2)CCc2c(CN4CCCC4)noc2-3)cc1 | 27.9% (inactive) |
| COc1ccc(Cn2cc3c(c2-c2cc(OC)c(OC)c(OC)c2)CCc2c(CN4CCOCC4)noc2-3)cc1 | 32.1% (inactive) |
| CCNC(=O)N1CCc2cc(OC)c(OCCc3ccc(OC)cc3)cc2C1c1ccc([N+](=O)[O-])cc1C (centres undefined) | 40.4% (inactive) |
| COc1ccc([C@@H]2[C@@H](O)C(=O)N2c2cc(OC)c(OC)c(OC)c2)cc1F | 31.5% (inactive) |
| Cc1ccc(-c2nnc(SCc3ccc(O)c4ncccc34)n2-c2ccccc2)cc1 | 37.5% (inactive) |
| COc1cc2oc(-c3cccc(C(=O)N[C@@H](CC(C)C)C(=O)OC(C)(C)C)c3)cc(=O)c2c(OC)c1OC | 93% (inactive) |
| Cc1ccc(S(=O)(=O)N(CC[C@@H]2C[C@H]2c2cc3ccccc3o2)S(=O)(=O)c2ccc(C)cc2)cc1 | 98% (inactive) |
| Brc1ccccc1/C=N/Nc1nc(N/N=C/c2ccccc2Br)nc(N2CCOCC2)n1 | 111% (inactive) |
| CC1=NC2=NC(=O)/C(=C3/N=C(C)C=C(c4ccccc4)N3N)NN2C(c2ccccc2)=C1 | 101% (inactive) |
| CN(C)CCN(C)c1ccc2ncc(C#Cc3cncc(C(=O)Nc4ccc(CN5CCN(C)CC5)c(C(F)(F)F)c4)c3)n2n1 | 91.5% (inactive) |
| NC(N)=Nc1ccc(Oc2cccc(Nc3ccc(Br)c(C(F)(F)F)c3)c2)cn1 | -56.6% (active) |
| COc1cc(Cn2cc3c(c2)-c2onc(CN4CCOCC4)c2CC3)cc(OC)c1OC | 95% (inactive) |
| Cc1cc(-c2ccc(Cl)cc2)n(Cc2nnc(SCC(=O)Nc3ccc(S(N)(=O)=O)cc3)n2-c2ccc([N+](=O)[O-])cc2)n1 | 98.5% (inactive) |
| COc1ccc(C(=O)CSc2nc3c(c(Nc4ccc(S(N)(=O)=O)cc4)n2)CCCC3)cc1 | 123% (inactive) |
| CCn1c(SCC(=O)Nc2cccc(C(=O)/C=C/c3cc(OC)c(OC)c(OC)c3)c2)nc2ccccc2c1=O | 27.7% (inactive) |

| Structure (SMILES) | growth |
| --- | --- |
| Nc1ncc(-c2ccc(NS(=O)(=O)c3ccc(Cl)c(Cl)c3)cc2)[nH]1 | 90.4% (inactive) |
| Cc1nn(-c2ccccc2)c2ncnc(N/N=C/c3ccccc3O)c12 | 35.9% (inactive) |
| COc1cc(-c2nnc(SCc3ccc(O)c4ncccc34)n2-c2ccccc2)cc(OC)c1OC | 33.2% (inactive) |
| Oc1ccc(CSc2nnc(-c3ccc(Cl)cc3)n2-c2ccccc2)c2cccnc12 | 57.7% (inactive) |
| CCc1ccc(SC2c3ccc(N(CC)CC)cc3Oc3nc(N)c(C#N)c(N)c32)cc1 (centres undefined) | -84.2% (active) |
| CS(=O)(=O)Nc1cc(-c2ccc3ncc(C#N)c(NCc4ccccc4O)c3c2)cnc1Cl | 21.7% (inactive) |
| NS(=O)(=O)c1ccc(Nc2cc(-c3ccccc3)nc(SCC(=O)c3ccccc3)n2)cc1 | 104% (inactive) |
| c1ccc(C(c2nc3ncncc3[nH]2)N2CSc3nc4ccccc4n3C2)cc1 (centres undefined) | 103% (inactive) |
| COCCNc1ccc2ncc(C#Cc3cncc(C(=O)Nc4ccc(CN5CCN(C)CC5)c(C(F)(F)F)c4)c3)n2n1 | 3.94% (active) |
| O=c1c2ccccc2nc(COc2ccccc2)n1NS(=O)(=O)c1ccc(Cl)cc1 | 91.2% (inactive) |
| NC(N)=Nc1ccc(Oc2cccc(Nc3ccc(Cl)c(C(F)(F)F)c3)c2)cn1 | -64% (active) |
| O=C1CC(=O)N2CSCN(C(c3ccccc3)c3nc4ncncc4[nH]3)C2=N1 (centres undefined) | 111% (inactive) |
| COc1cc(/C=N/NC(=O)c2cn(C3CC3)c3c(OC)c(N4CC5CCCNC5C4)c(F)cc3c2=O)ccc1O (centres undefined) | 38.4% (inactive) |
| C[C@H](CCC(=O)NCc1ccc(C(=O)Nc2ccccc2N)cc1)[C@H]1CC[C@H]2[C@@H]3[C@@H](O)C[C@@H]4C[C@H](O)CC[C@]4(C)[C@H]3CC[C@]12C | 67.8% (inactive) |
| N#Cc1cn(Cc2ccc(Cl)cc2Cl)c(C(=O)c2ccc(Br)cc2)c1N | 92% (inactive) |
| CCNC(=O)N1CCc2cc(OC)c(OCCc3ccc(OC)nc3)cc2C1c1ccc(OC)cc1C (centres undefined) | 51% (inactive) |
| C=CCn1c(-c2nc3ccc(C(=C(C#N)C#N)c4ccccc4)cc3[nH]2)cc2cc(Br)ccc21 | 77.5% (inactive) |
| Cc1ccc(S(=O)(=O)NCCNc2nc(Nc3ccc(N4CCN(C)CC4)cc3)nc3ccsc23)cc1 | 113% (inactive) |
| COc1cc2nc(Cl)nc(Nc3cccc(C4=Nc5c(N)nc(N)nc5NC(c5ccc(Cl)cc5)C4)c3)c2cc1OC (centres undefined) | 114% (inactive) |
